Results from PubChem BioAssay (Tox21).
Records with an inconclusive call do not appear. Activity calls are given as the source filed them. Unless noted, the call rests on the fitted dose curve; in most records, active means well fitted curve in the direction sought with a large enough effect in the repeat runs; inconclusive means weak or mixed curves; inactive means no such curve, though single readings can be large; an effect the other way counts as inactive or inconclusive.

Experiments:
[1] = qHTS assay to identify small molecule agonists of the vitamin D receptor (VDR) signaling pathway - cell viability counter screen (AID 743224); further: nearly all actives have a fitted effect of over 50% in size
Method in brief: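 VDR-bla cell line, quantitative HTS format; 16 h compound incubation (37C, 5% CO2); ATP-based CellTiter-Glo luminescence measured in the reporter assay wells.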

[2] = qHTS assay to identify small molecule antagonists of the vitamin D receptor (VDR) signaling pathway - cell viability counter screen (AID 743225); further: nearly all actives have a fitted effect of over 50% in size
Method in brief: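 HEK293T VDR-bla; cpd + 1a,25-(OH)2D3 3 nM final, 16 h 37C/5% CO2; B/G FRET substrate 2 h RT; then CellTiter-Glo 30 min RT, luminescence.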

[3] = qHTS assay to identify small molecule agonists of the NFkB signaling pathway (AID 1159509; active means well fitted curve in the direction sought with a large enough effect in the signal ratio in the repeat runs, not every such curve was filed as active; the % refers to the signal ratio)
Method in brief: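 ME-180 NFkB-bla, 2,000 cells/well, overnight plating; cpd pinned in DMSO, 5 h 37 C; B/G FRET substrate 1.5 h RT; ex 405, em 460/530 nm.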

[4] = qHTS assay to identify small molecule agonists of the endoplasmic reticulum stress response signaling pathway (AID 1159516; active means well fitted activation curve with a large enough effect in the signal ratio in the repeat runs, not every such curve was filed as active; the % refers to the signal ratio)
Method in brief: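 ER stress element reporter (bla) in HeLa. 1,500 cells/well, overnight attachment; 5 hr compound; 2 hr RT substrate; dual-emission fluorescence.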

[5] = qHTS assay to identify small molecule agonists of the endoplasmic reticulum stress response signaling pathway - cell viability counter screen (AID 1159517; calls by dose curve;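 further: HeLa cells carrying an ER stress response element beta-lactamase reporter; nearly all actives have a fitted effect of over 50% in size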)
Method in brief: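 CellTiter-Glo was added to wells already read for beta-lactamase FRET, and luminescence was recorded 30 min later. Cells: ESRE-bla HeLa, 1,500 per well, compound exposure 5 hr at 37 C.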

[6] = qHTS assay to identify small molecule antagonists of the retinoid-related orphan receptor gamma (ROR-gamma) signaling pathway - cell viability counter screen (AID 1159520); further: nearly all actives have a fitted effect of over 50% in size
Method in brief: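 Tet-on ROR gamma CHO cells (1,000/well) were plated 4 hr, given compounds in DMSO for 2 hr at 37 C, then induced with 1 uM final doxycycline for 16 hr. Viability was read as ATP by CellTiter-Glo luminescence after 30 min.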

[7] = biological target: Nuclear receptor ROR-gamma (Homo sapiens) (UniProt P51449); test: qHTS assay to identify small molecule antagonists of the retinoid-related orphan receptor gamma (ROR-gamma) signaling pathway (AID 1159521)
Method in brief: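 Cells were plated, rested 4 h at 37 C, exposed to compounds for 2 h, then given 1 uM final doxycycline hyclate to induce RORγ expression. After 16 h, ONE-Glo luminescence from the ROR response element reporter was measured.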

[8] = qHTS assay to identify small molecule agonists of the AP-1 signaling pathway - cell viability counter screen (AID 1159525; calls by dose curve; further: nearly all actives have a fitted effect of over 55% in size)
Method in brief: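 ME-180 AP-1-bla, 2500 cells/well, Opti-MEM + 0.5% dialyzed FBS; overnight 37 °C; cpd 15-pt titration, 5 h 37 °C; CellTiter-Glo 30 min RT; luminescence read; normalised to TOAB and DMSO controls.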

[9] = qHTS assay to identify small molecule agonists of the AP-1 signaling pathway (AID 1159526; calls by dose curve)
[10] = biological target: Retinoic acid receptor RXR-alpha (Homo sapiens) (UniProt P19793); test: qHTS assay to identify small molecule agonists of the RXR signaling pathway (AID 1159527; calls by dose curve; further: nearly all actives have a fitted effect of over 35% in size)
Sequence of Retinoic acid receptor RXR-alpha (Homo sapiens) (P19793 whole entry, looked up): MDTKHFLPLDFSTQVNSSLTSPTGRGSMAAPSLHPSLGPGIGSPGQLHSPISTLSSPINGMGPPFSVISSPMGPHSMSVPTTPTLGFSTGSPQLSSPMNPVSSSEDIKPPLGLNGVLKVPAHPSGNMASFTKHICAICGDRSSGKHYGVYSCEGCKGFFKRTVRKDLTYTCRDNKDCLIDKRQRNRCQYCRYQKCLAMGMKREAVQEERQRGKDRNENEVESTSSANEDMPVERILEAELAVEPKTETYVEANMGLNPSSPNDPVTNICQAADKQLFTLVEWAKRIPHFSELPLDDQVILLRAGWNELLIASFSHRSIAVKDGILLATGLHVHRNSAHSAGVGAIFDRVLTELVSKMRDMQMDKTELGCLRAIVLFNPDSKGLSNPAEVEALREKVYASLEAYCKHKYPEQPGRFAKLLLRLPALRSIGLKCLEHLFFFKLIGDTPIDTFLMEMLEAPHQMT
Method in brief: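 Cells plated at 2,000/well, rested 5 hr at 37 C, pin-dosed with DMSO compound solutions, incubated 16 hr, then loaded with B/G FRET substrate for 2 hr at RT before dual-emission fluorescence reading.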

[11] = qHTS assay to identify small molecule agonists of the RXR signaling pathway - cell viability counter screen (AID 1159529)
Method in brief: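 Steps: seed RXR-alpha-UAS-bla HEK 293T cells in assay medium containing 2% charcoal-stripped FBS; incubate 5 hr; add compounds in DMSO; incubate 16 hr at 37 C; after the bla read, add CellTiter-Glo and read luminescence at 30 min.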

[12] = qHTS assay to identify small molecule antagonists of the retinoid acid receptor (RAR) signaling pathway - cell viability counter screen (AID 1159551); further: nearly all actives have a fitted effect of over 35% in size
Method in brief: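 Following overnight attachment, C3RL4 reporter cells received DMSO-dissolved compounds and then retinol (1 uM final). Six hours later at 37 C, ATP content was measured by CellTiter-Glo luminescence.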

[13] = qHTS assay to identify small molecule antagonists of the retinoic acid receptor (RAR) signaling pathway (AID 1159552; further: nearly all actives have a fitted effect of over 50% in size)
Method in brief: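 Retinol at 1 uM final stimulated RARE-luciferase expression in C3RL4 cells exposed to test compounds for 6 hr at 37 C. Reduced luminescence, read 30 min after detection reagent, indicated pathway antagonism.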

[14] = qHTS assay to identify small molecule agonists of the retinoic acid receptor (RAR) signaling pathway (AID 1159553); details: C3RL4 RARE luciferase reporter, agonist, 6 h; activation: at 73.3 µM (top of the series)
Method in brief: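 Cell line C3RL4, RARE luciferase reporter. Treatment: compounds in DMSO, 6 hr, 37 C, 5% CO2, after overnight plating. Detection: luminescence, 30 min RT after reagent.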

[15] = qHTS assay to identify small molecule antagonists of the estrogen related receptor (ERR) signaling pathway (AID 1224819)
Method in brief: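 LOPAC library screened for antagonism as reduced One-Glo luminescence in ERR reporter cells (2,000/well). Compounds were added after 6 h pre-incubation and left 18 h at 37C; reading followed a 30 min room-temperature reagent step.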

[16] = qHTS assay to identify small molecule agonists of the estrogen related receptor (ERR) signaling pathway (AID 1224820)
Method in brief: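 Cells: ERR line from NTP, 2,000/well. Pre-incubation 6 h, 37 C/5% CO2. Compound (DMSO) pin transfer, 18 h 37 C. One-Glo, 30 min RT, luminescence.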

[17] = test system: estrogen-related receptor alpha (ERRalpha) with PGC-1alpha coactivator, human; test: qHTS assay to identify small molecule antagonists of the estrogen related receptor signaling pathway with the pleiotropic PPARgamma coactivator (PGC) (AID 1224821; calls by dose curve)
Method in brief: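 Luminescent read-out (One-Glo, 30 min at room temperature) following 18 h treatment of PGC/ERR cells at 37 C with compounds delivered in DMSO. Cells had settled 6 h at 37 C/5% CO2 before dosing.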

[18] = qHTS assay to identify small molecule agonists of the estrogen related receptor signaling pathway with the pleiotropic PPARgamma coactivator (PGC) (AID 1224823)
Method in brief: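 Steps: plate PGC/ERR cells at 2,000 cells/well; incubate 6 h, 37 C/5% CO2; pin-transfer compounds (DMSO); incubate 18 h, 37 C; add One-Glo; 30 min RT; read luminescence.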

Measured: Potency

CC(=O)OCC(=O)NCCCOc1cccc(CN2CCCCC2)c1
not listed: [13] | [14] | [15] | [16] | [17] | [18]
inactive: all other assays above

O=C(CCCN1CC=C(n2c(=O)[nH]c3ccccc32)CC1)c1ccc(F)cc1
not listed: [10] | [11] | [15] | [16] | [17] | [18]
inactive: all other assays above

CCCCCCNC(=O)n1cc(F)c(=O)[nH]c1=O
not listed: [2] | [10] | [12] | [15] | [16] | [17] | [18]
inactive: all other assays above

Cc1ccc(C(C)(C)O)cc1
not listed: [8] | [13] | [14] | [15] | [16] | [17] | [18]
inactive: all other assays above

CN(C)CCC=C1c2ccccc2C=Cc2ccccc21
not listed: [2] | [9] | [10] | [11] | [13]
inactive: all other assays above

CC(CCC(=O)O)C(=O)O (stereo unspecified)
not listed: [12] | [15] | [16] | [17] | [18]
inactive: all other assays above

O=c1[nH]c2ccc(Cl)cc2o1
not listed: [8] | [15] | [16] | [17] | [18]
inactive: all other assays above

CCCCCCCCCI
not listed: [9] | [10] | [15] | [16] | [17] | [18]
inactive: all other assays above

COc1cc(N)c(Cl)cc1C(=O)NC1CCN(CCCOc2ccc(F)cc2)CC1OC (stereo unspecified)
not listed: [1] | [10] | [15] | [16] | [17] | [18]
inactive: all other assays above

Oc1cccc(Nc2ccccc2)c1
not listed: [8] | [14] | [15] | [16] | [17] | [18]
inactive: all other assays above
